# Screens (PubChem)
# GPT2 inhibitor: Primary qHTS assay for inhibitors of Glutamate pyruvate transaminase 2 (GPT2); AID 1671188, 2021; 100,000 compounds, 0.25% hits; Alanine aminotransferase 2 (Homo sapiens), Q8TD30; Potency, µM (titrated, usually from 57.7 µM), hits mostly inhibitors; Recombinant GPT2, coupled pyruvate oxidase/HRP Amplex Red fluorescence; also: nearly all actives have a fitted effect of over 60% in size
# Target sequence (Q8TD30 whole entry, looked up): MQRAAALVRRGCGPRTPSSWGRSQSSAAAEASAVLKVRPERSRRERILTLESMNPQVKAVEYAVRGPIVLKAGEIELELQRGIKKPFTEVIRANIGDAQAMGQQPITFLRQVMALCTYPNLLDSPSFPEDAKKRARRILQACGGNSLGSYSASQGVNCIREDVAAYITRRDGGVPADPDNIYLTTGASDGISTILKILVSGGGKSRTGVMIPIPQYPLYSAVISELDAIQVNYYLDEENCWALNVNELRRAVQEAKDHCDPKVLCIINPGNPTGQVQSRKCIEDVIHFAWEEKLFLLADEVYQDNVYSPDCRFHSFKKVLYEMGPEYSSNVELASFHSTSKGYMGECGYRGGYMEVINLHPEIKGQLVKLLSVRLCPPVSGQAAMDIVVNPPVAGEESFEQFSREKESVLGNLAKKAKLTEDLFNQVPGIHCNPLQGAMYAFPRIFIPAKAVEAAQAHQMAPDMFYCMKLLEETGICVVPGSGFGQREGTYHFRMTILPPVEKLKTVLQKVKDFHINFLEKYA
#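 GPT2 10ng/uL, a-KG 250uM, L-Ala 2mM, HEPES pH7.5 + 0.0001% Tween; 30 min RT. Then Amplex mix (PO/HRP/ThPP), 30 min RT dark, fluorescence. AOA 50uM used as positive control.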
# NPR1 antag: Natriuretic polypeptide receptor (hNpr1) antagonism - Primary qHTS; 76,000 compounds, 1.6% hits; HEK293 hNpr1 GloSensor cGMP, ANP-stimulated luminescence; AID 1347048, 2019; Atrial natriuretic peptide receptor 1 (Homo sapiens), P16066; Potency, µM (doses to about 46.3 µM), most hits filed as inhibitors; calls by dose curve; also: nearly all actives have a fitted effect of over 60% in size
#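 Compound pre-incubated 30 min at room temperature on GloSensor-loaded HEK293 cells stably carrying hNpr1 and the pGS-40F cGMP biosensor. Stimulation uses hNppA at 0.1 nM final; luminescence is taken at baseline and 20 min post-agonist.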
# FLuc inh-1: Firefly luciferase inhibition profiling of diverse chemical library using quantitative high-throughput screening | Luciferin 4-monooxygenase (Photinus pyralis), P08659 | purified P. pyralis luciferase, luminescence, biochemical | Potency, µM (highest dose often 115 µM), most hits filed as inhibitors | 76,000 compounds, 2.5% hits | AID 1347043, 2019; also: nearly all actives have a fitted effect of over 65% in size
#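 Luminescence read by CCD imager after adding enzyme (10nM final) to wells holding compound, titrated in qHTS. Substrates 10uM each D-luciferin and ATP; buffer 50mM Tris acetate pH 7.5, 10mM Mg acetate, Tween-20, BSA.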
# HEK cytotox: Cytotoxic Profiling in HEK 293 Cell Line of Diverse Libraries Using Quantitative High-Throughput Screening | 94,000 compounds, 6.6% hits | Potency, µM (titrated, usually from 115 µM), usual class: inhibitors | HEK 293 viability, ATP luminescence (CellTiter-Glo), 48-72 h; also: nearly all actives have a fitted effect of over 60% in size
#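 CellTiter-Glo luminescence (cellular ATP) was read after 48 or 72 hr of compound exposure at 37 degree Celsius. Cells were HEK 293 plated at 250 cells/well.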
# 3T3 cytotox: Cytotoxic Profiling in NIH 3T3 Cell Line of Diverse Libraries Using Quantitative High-Throughput Screening; NIH 3T3 viability, CellTiter-Glo ATP luminescence, 48-72 h; Potency, µM (top dose mostly 96.7 µM), hits mostly inhibitors; 94,000 compounds, 4.3% hits; also: nearly all actives have a fitted effect of over 55% in size
#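 NIH 3T3 cells at 400 cells/well received 23 nL of compound by pintool and were incubated 48 or 72 h at 37 °C. Viability was read as ATP-coupled CellTiter-Glo luminescence.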
# FLuc SDR -ATP: Firefly luciferase (FLuc-C-HiBiT) SDR gain of signal screen - without ATP. shares compounds with FLuc inh-1. Purified FLuc-C-HiBiT, Nano-Glo HiBiT luminescence, no ATP. Potency, µM (doses to about 32.7 µM), hits mostly activators. 1,300 compounds, 7.8% hits. AID 1963318, 2024; also: nearly all actives have a fitted effect of over 55% in size
# FLuc SDR ATP: Firefly luciferase (FLuc-C-HiBiT) SDR gain of signal screen - plus ATP. shares compounds with FLuc inh-1. 1,300 compounds, 8.7% hits. Potency, µM (top dose mostly 32.7 µM), actives largely listed as activators. purified FLuc-C-HiBiT + ATP, HiBiT complementation luminescence;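 also: signal reports ligand binding via conformational change of the enzyme rather than luciferase catalysis; nearly all actives have a fitted effect of over 55% in size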
# FLuc inh-2: Firefly luciferase (FLuc-C-HiBiT) enzymatic inhibition screen - Functional assay; shares compounds with FLuc inh-1; purified FLuc-C-HiBiT enzyme, luciferin luminescence; Potency, µM (titrated, usually from 32.7 µM), usual class: inhibitors; 1,300 compounds, 42% hits; AID 1963320, 2024; also: nearly all actives have a fitted effect of over 70% in size
# Numbers stand for hits; i = inactive; ? = inconclusive; nt = no result given; [ ] = another dose, or the depositor's remark. Compounds with a hit are over-represented: about 10% of the library has one in this group of screens. Unless noted, calls follow the shape of the dose curve; as a rule, active = well fitted curve in the direction sought with a large enough effect; inconclusive = small, poorly fitted or top-dose-only effect, or another doubt; inactive = no such curve, though single readings can be large; an effect the other way counts as inactive or inconclusive.
SMILES,GPT2 inhibitor,NPR1 antag,FLuc inh-1,HEK cytotox,3T3 cytotox,FLuc SDR -ATP,FLuc SDR ATP,FLuc inh-2
O=C(CCc1nc(C2CCOC2)no1)NC1CCCCCCC1 (stereo not given),i,i,i,i,i,nt,nt,nt
Brc1ccc(-c2cn3cc(Cc4ccccc4)sc3n2)cc1,nt,nt,nt,nt,nt,i,i,?
O=[S+]([O-])(C1CC1)N1C2CCC1CN(c1ccc(C(F)(F)F)cc1)C2,i,nt,nt,?,?,nt,nt,nt
O=C(c1ccc2cc[nH]c2c1)N1CCC(N2CC(OCC3CC3)C23CCOCC3)CC1 (stereo not given),i,i,i,i,i,nt,nt,nt
NC(=O)N1CCCC(C(=O)N2CCN(Cc3cccc(O)c3)CC2)C1 (stereo not given),i,i,i,i,i,nt,nt,nt
Cc1noc(-c2nc(-c3cccc(Br)c3)no2)n1,i,i,?,?,i,nt,nt,nt
COC(=O)c1ccc2nc(C[C@@H]3C[C@@H](C(C)C)[C@H](CNC(=O)C4CCC4)C=C3C)[nH]c2c1,i,i,i,?,?,nt,nt,nt
Fc1ccc(Cc2cn3cc(-c4ccccc4)nc3s2)cc1,nt,nt,nt,nt,nt,?,?,0.44µM
CC(=O)Nc1cccc(-c2cccc(CCOc3cnc4c(ccn4CC(=O)O)c3)c2)c1,nt,nt,nt,nt,nt,?,?,16µM
Cc1nc2c(s1)C[C@]1(C)CCC([C@H](C)C(=O)N3CCOCC3)[C@H](O)[C@H]1[C@@H]2C (stereo not given in full),i,i,i,i,i,nt,nt,nt
c1ccc(Nc2ncc(-c3cccnc3)c3c2OCC3)cc1,i,nt,nt,nt,nt,i,?,?
Cc1nn(-c2ccccc2)c2c1C(C(C)C)N(C1CCCN(C(=O)Cc3ccccn3)C1)C2=O (stereo not given),nt,nt,nt,?,i,nt,nt,nt
CC(=O)NC1CCCN(Cc2ccc(-c3cncnc3)cc2)C1 (stereo not given),i,nt,nt,i,i,nt,nt,nt
CCOc1ccc(-c2cc(CCCC(=O)NCCc3ccc(SC)cc3)no2)cc1,nt,nt,nt,nt,nt,i,?,3.1µM
CC(C)c1ccc(C(=O)Nc2ccc(-c3nc4ccccc4s3)c(Cl)c2)cc1,nt,nt,nt,nt,nt,i,i,i
O=C(NCCc1ccccc1F)c1nc2sccn2c1-c1ccncc1,i,nt,nt,?,?,nt,nt,nt
COc1ccc(-c2cc(N3CCCC(NC(=O)c4ccc5[nH]ccc5c4)C3)n[nH]2)cc1 (stereo not given),?,i,4.5µM,?,?,i,i,5µM
Nc1ccc(C(=O)N2CCCn3nc(C(=O)Nc4ccccc4)cc3C2)cn1,i,i,7.1µM,?,i,?,?,?
CS(=O)(=O)Nc1ccc(-c2nc3ccccc3s2)cc1,nt,nt,nt,nt,nt,?,?,2.2µM
COc1ccccc1-c1ccc(CN2CCCCC2C(=O)N2CCCC2)cc1 (stereo not given),i,nt,nt,?,?,nt,nt,nt
Cc1nc(-c2ccc(Cl)cc2)n(Cc2cccc(C(F)(F)F)c2)c(=O)c1CCO,?,i,i,?,?,nt,nt,nt
COc1ccc(-c2ncc3c(n2)OCCN(c2ccccc2)C3=O)cc1F,i,16µM,0.71µM,i,?,?,?,3.2µM
COc1ccc(-c2cnc(Nc3cccc(N[S+](C)(=O)[O-])c3)c3c2CCO3)cn1,i,i,14.1µM,89.1µM,?,i,i,?
O=C(c1ccncc1)N1CCC(Oc2ccc(-c3noc(-c4ccccc4)n3)cc2)C1 (stereo not given),i,14.1µM,14.1µM,?,?,i,i,?
CN(Cc1cnn(C)c1)C(=O)c1csc2nc(-c3ccc(C(F)(F)F)cc3)cn12,i,?,4.5µM,?,?,?,?,4.4µM
SMILES,GPT2 inhibitor,NPR1 antag,FLuc inh-1,HEK cytotox,3T3 cytotox,FLuc SDR -ATP,FLuc SDR ATP,FLuc inh-2
Cc1cc2nc(-c3cccc(NC(=O)COc4ccc(C(C)C)cc4)c3)oc2cc1C,nt,nt,nt,nt,nt,i,?,?
Cc1ccc(-c2nc3ccccc3s2)cc1NC(=O)c1ccc(-c2cccc(Cl)c2)o1,nt,nt,nt,nt,nt,i,i,i
COc1cccc(-n2nnc(-c3nc(-c4ccccc4F)no3)c2C)c1,nt,nt,nt,nt,nt,i,?,5.56µM
COCCN1CCOc2nc(-c3cc(F)cc(OC)c3)ncc2C1=O,i,?,1.6µM,i,28µM,?,?,11µM
CCOc1ccc(-c2cc(CCCC(=O)NCCc3ccc(OCC)c(OCC)c3)no2)cc1,nt,nt,nt,nt,nt,i,?,3.5µM
O=[S+]([O-])(NC1CCN(Cc2ccc(-c3ccsc3)cc2)C1)c1ccccc1 (stereo not given),i,nt,nt,?,?,nt,nt,nt
CCCN(CC1CCOC1)C(=O)c1ccc(C(F)(F)F)cc1 (stereo not given),i,i,i,i,i,nt,nt,nt
C[C@H](C(=O)N1CCCC1)C1CC[C@@]2(C)Cc3sc(NC(=O)C4CC4)nc3[C@@H](C)[C@@H]2[C@H]1O (stereo not given in full),i,i,i,i,i,nt,nt,nt
COc1ccccc1N1CCN(C(=O)C[C@@H]2CCNC[C@@H]2Cc2cc(-c3ccc(C(C)(C)C)cc3)on2)CC1,i,i,i,?,?,nt,nt,nt
Cn1c(Cn2cccn2)nnc1C1CC(NC(=O)CN2CCCCCCC2)C1 (stereo not given),i[11.5 µM],i,i,i,i,nt,nt,nt
Cn1nc(C2CCCN2)c2c(C(=O)N3CCC(F)CC3)cc(C3CC3)nc21 (stereo not given),i,nt,nt,i,i,nt,nt,nt
Cn1c(=O)c2ccnn2c2ccc(C(=O)Nc3ccc4c(c3)OCCO4)cc21,i,i,10µM,35µM,i,i,i,9.9µM
CC(C)Oc1cccc(-c2cccc(COc3cnc4c(ccn4CC(=O)O)c3)c2)c1,i,i,11µM,?,i,i,i,18µM
Cc1ccc(NC(=O)Nc2ccc(C)n(CC(=O)NCC(C)C)c2=O)cc1,i,i,0.89µM,?,?,3.9µM,?,1.1µM
Cn1ccc2c(C(=O)NCC3CCOCC3)nc(-c3cccc(N4CCOCC4)c3)cc21,i,i,i,?,?,nt,nt,nt
Fc1ccc(-c2cn3cc(Cc4ccccc4)sc3n2)cc1,nt,nt,nt,nt,nt,?,?,0.28µM
O=C(NC1CCCC1)NC1CCN(c2ccc3nnc(C4CC4)n3n2)C1 (stereo not given),nt,nt,nt,i,i,nt,nt,nt
Cn1c(C(=O)NCC2CC2)nc2nc(-c3ccccc3)c(Cl)cc21,i,nt,i,i,?,nt,nt,nt
Cc1ccc(C(=O)N2CCCN(c3cc(-c4ccccc4)[nH]n3)CC2)cc1,i,i,i,?,i,nt,nt,nt
COc1ccc(-c2noc(Nc3cc(C)cc(C)c3)n2)cc1,i,i,?,?,?,nt,nt,nt
